Results filed as inconclusive are left out. Activity calls are given as the source filed them. How the source made its calls: active means hit-call score of the fitted dose curve at least 0.9, where 1 is the maximum; inconclusive means response in the unintended direction; inactive means score below 0.9.
target: human Aurora Kinase A - serine/threonine-protein Kinase 6 (AurA), AURKA (gene 6790) (UniProt O14965); assay: NVS_ENZ_hAurA: NovaScreen (NVS) Enzymatic Assay for human Aurora Kinase A - serine/threonine-protein Kinase 6 (AurA) (AID 2283142)
Sequence (O14965 whole entry, looked up): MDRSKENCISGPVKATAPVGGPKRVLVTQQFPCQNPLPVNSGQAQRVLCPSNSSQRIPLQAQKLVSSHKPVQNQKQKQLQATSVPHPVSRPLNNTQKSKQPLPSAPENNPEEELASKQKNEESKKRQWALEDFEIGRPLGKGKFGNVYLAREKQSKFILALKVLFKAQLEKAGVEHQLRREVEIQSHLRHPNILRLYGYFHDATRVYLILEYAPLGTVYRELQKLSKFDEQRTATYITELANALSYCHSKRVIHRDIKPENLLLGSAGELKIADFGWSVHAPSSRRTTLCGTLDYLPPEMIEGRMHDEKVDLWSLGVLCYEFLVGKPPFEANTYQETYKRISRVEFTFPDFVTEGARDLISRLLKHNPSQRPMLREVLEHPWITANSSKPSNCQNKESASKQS
Procedure, shortened: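 Cell-free enzymatic assay with human Aurora A, 1 hour after dosing. Fluorescent substrate turnover detected after electrophoretic mobility shift separation of substrate and product. Screened at 25 uM, actives retested in concentration-response up to 50 uM.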

| Compound | AC50 | outcome |
| --- | --- | --- |
| O=C(O)C(F)(F)C(F)(F)C(F)(F)C(F)(F)C(F)(F)C(F)(F)C(F)(F)C(F)(F)F | 13.1 µM (active) |  |
| CC1=C2C[C@H]3[C@@H](CC=C4C[C@@H](O)CC[C@@]43C)[C@@H]2CC[C@]12O[C@@H]1C[C@H](C)CN[C@H]1[C@H]2C |  | inactive |
| CC(C)C(=O)OCC(C)(C)C(OC(=O)C(C)C)C(C)C (stereo unspecified) |  | inactive |
| CCCN(CCC)N=O |  | inactive |
| Cc1cc2c3c(c1)C(c1ccccc1)=N[C@@H](NC(=O)c1ccncc1)C(=O)N3CC2 |  | inactive |

target: CDK2 (gene 1017) (UniProt P24941); assay: NVS_ENZ_hCDK2: NovaScreen (NVS) Enzymatic Assay for human Cyclin-Cependent Kinase 2 (CDK2) (AID 2283144)
Procedure, shortened: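 Cell-free recombinant human CDK2 with fluorescent substrate, product separated by electrophoretic mobility shift; 1 hr read. Primary screen at 25 uM in duplicate, actives retested in concentration-response up to 50 uM; loss of signal versus DMSO.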

| Compound | outcome |
| --- | --- |
| O=C(O)C(F)(F)C(F)(F)C(F)(F)C(F)(F)C(F)(F)F | inactive |
| CC1=C2C[C@H]3[C@@H](CC=C4C[C@@H](O)CC[C@@]43C)[C@@H]2CC[C@]12O[C@@H]1C[C@H](C)CN[C@H]1[C@H]2C | inactive |
| CCCN(CCC)N=O | inactive |

target: human Caspase 8 (CASP8), CASP8 (gene 841) (UniProt Q14790); assay: NVS_ENZ_hCASP8: NovaScreen (NVS) Enzymatic Assay for human Caspase 8 (CASP8) (AID 2283146)
Sequence (Q14790 whole entry, looked up): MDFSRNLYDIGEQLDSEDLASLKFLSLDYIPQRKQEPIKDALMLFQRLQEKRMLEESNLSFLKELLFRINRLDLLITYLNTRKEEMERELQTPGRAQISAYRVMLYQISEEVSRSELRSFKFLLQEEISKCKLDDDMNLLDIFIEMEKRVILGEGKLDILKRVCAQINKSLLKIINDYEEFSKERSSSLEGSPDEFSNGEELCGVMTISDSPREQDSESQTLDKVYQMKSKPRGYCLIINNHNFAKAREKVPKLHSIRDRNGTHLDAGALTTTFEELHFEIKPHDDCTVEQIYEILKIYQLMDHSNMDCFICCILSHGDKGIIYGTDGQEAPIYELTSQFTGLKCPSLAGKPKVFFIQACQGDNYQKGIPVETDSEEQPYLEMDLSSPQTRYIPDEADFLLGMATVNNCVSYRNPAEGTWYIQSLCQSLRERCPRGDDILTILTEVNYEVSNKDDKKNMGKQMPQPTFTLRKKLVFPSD
Procedure, shortened: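 E. coli-expressed enzyme was used in a cell-free fluorogenic substrate assay read 1 h after dosing. Loss of signal was scored relative to DMSO, and the primary screen was run in duplicate at 25 uM.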

| Compound | outcome |
| --- | --- |
| ClC1=C(Cl)[C@]2(Cl)[C@@H]3[C@@H]4C[C@@H]([C@H]5O[C@@H]45)[C@@H]3[C@@]1(Cl)C2(Cl)Cl | inactive |
| CCC(C)c1cc([N+](=O)[O-])cc([N+](=O)[O-])c1O (stereo unspecified) | inactive |
| CO/C=C(/C(=O)OC)c1ccccc1COc1cccc(C(F)(F)F)n1 | inactive |

target: human Casein Kinase 1-delta (CK1D), CSNK1D (gene 1453) (UniProt P48730); assay: NVS_ENZ_hCK1D: NovaScreen (NVS) Enzymatic Assay for human Casein Kinase 1-delta (CK1D) (AID 2283148)
Sequence (P48730 whole entry, looked up): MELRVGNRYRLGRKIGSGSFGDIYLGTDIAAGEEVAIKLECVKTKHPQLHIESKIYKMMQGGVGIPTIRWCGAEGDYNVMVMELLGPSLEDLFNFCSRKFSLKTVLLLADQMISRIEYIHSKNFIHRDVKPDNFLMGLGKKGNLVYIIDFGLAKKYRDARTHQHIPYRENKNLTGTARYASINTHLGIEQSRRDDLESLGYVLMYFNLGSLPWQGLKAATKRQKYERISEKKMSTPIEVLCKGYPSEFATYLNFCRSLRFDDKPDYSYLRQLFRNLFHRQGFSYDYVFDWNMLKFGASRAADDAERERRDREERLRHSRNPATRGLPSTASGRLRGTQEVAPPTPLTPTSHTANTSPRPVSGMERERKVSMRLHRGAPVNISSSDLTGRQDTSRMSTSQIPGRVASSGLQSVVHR
Procedure, shortened: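 Recombinant human CK1-delta, cell-free; fluorescent substrate with electrophoretic mobility-shift separation of product, read 1 h after dosing. Single 25 uM duplicate screen, then concentration-response up to 50 uM; loss of signal vs DMSO.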

| Compound | outcome | AC50 |
| --- | --- | --- |
| Oc1ccc(C(c2ccc(O)cc2)(C(F)(F)F)C(F)(F)F)cc1 | inactive |  |
| O=C(O)C(F)(F)C(F)(F)C(F)(F)C(F)(F)C(F)(F)C(F)(F)C(F)(F)C(F)(F)F | inactive |  |
| CCC(C)c1cc([N+](=O)[O-])cc([N+](=O)[O-])c1O (stereo unspecified) | inactive |  |
| CCNc1nc(NC(C)C)nc(SC)n1 |  | 16.3 µM (active) |
| Cc1cccc(C)c1N | inactive |  |
| O=NN(c1ccccc1)c1ccccc1 | inactive |  |
| CCCN(CCC)N=O | inactive |  |
| O=C(NC(=O)c1c(F)cccc1F)Nc1cc(Cl)c(OC(F)(F)C(F)F)c(Cl)c1 | inactive |  |

target: human Colony Stimulating Factor 1 Receptor (CSF1R), CSF1R (gene 1436) (UniProt P07333); assay: NVS_ENZ_hCSF1R: NovaScreen (NVS) Enzymatic Assay for human Colony Stimulating Factor 1 Receptor (CSF1R) (AID 2283150)
Sequence (P07333 whole entry, looked up): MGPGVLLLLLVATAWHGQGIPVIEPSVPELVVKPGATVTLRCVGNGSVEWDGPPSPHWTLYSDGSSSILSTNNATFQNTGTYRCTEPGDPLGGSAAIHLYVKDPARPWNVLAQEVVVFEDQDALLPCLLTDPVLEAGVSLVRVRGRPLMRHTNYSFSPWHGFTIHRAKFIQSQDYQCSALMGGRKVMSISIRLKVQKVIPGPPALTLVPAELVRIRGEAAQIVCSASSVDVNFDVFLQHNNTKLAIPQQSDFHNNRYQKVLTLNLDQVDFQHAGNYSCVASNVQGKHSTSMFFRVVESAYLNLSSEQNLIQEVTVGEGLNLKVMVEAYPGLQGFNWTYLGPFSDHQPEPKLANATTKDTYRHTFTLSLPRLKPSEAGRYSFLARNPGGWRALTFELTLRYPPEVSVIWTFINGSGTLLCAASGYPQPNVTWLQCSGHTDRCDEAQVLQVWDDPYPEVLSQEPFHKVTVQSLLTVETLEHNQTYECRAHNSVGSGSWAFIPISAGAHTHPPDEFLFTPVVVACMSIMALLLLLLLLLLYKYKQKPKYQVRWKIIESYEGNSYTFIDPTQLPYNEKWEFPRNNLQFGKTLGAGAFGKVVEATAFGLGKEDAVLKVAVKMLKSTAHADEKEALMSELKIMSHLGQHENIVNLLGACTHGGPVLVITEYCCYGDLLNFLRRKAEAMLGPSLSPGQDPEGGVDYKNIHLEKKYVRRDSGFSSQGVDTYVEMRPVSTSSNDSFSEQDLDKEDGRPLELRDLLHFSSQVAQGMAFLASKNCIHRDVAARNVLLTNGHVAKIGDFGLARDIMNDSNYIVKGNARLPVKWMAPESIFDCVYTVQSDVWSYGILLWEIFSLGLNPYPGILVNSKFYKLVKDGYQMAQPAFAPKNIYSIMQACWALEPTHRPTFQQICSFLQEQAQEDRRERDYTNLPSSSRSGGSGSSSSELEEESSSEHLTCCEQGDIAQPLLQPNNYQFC
Procedure, shortened: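 Cell-free recombinant human CSF1R kinase with fluorescent substrate, product separated by electrophoretic mobility shift; read 1 h after dosing. Primary screen at 25 uM in duplicate, actives then in concentration-response up to 50 uM, relative to DMSO.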

| Compound | outcome |
| --- | --- |
| Oc1ccc(C(c2ccc(O)cc2)(C(F)(F)F)C(F)(F)F)cc1 | inactive |
| O=S(=O)(O)C(F)(F)C(F)(F)C(F)(F)C(F)(F)C(F)(F)C(F)(F)F | inactive |
| ClC1=C(Cl)[C@]2(Cl)[C@@H]3[C@@H]4C[C@@H]([C@H]5O[C@@H]45)[C@@H]3[C@@]1(Cl)C2(Cl)Cl | inactive |
| O=C(O)C(F)(F)C(F)(F)C(F)(F)C(F)(F)C(F)(F)C(F)(F)C(F)(F)C(F)(F)F | inactive |
| CC1=C2C[C@H]3[C@@H](CC=C4C[C@@H](O)CC[C@@]43C)[C@@H]2CC[C@]12O[C@@H]1C[C@H](C)CN[C@H]1[C@H]2C | inactive |
| C1CC2OC2CC1C1CO1 (stereo unspecified) | inactive |
| CCCN(CCC)N=O | inactive |

From PubChem BioAssay (EPA / NIEHS)
